# Reference: the supplement of paper PMC4466140
# What was measured:
# Experiment in all cases: SPOT peptide array binding signal intensity (averaged, normalized) (arbitrary units (background-subtracted, floor 0; scale differs between SH3 domains)); higher = stronger binding of the SH3 domain to the peptide
# [1] = target: AgAbp1
# Outline: (§1)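 Cellulose membranes carried synthetic 15-mer peptides with cysteines swapped for serines. These were incubated overnight at 4°C with 10 μg/ml of GST-fused SH3 domains from four yeast species in TBS-based blocking buffer. Binding signal, detected with anti-GST antibody and quantified in Genespotter, is the normalized, background-subtracted spot intensity averaged over replicates, in arbitrary units specific to each domain.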
# [2] = target: AgBbc1
# Outline: as §1
# [3] = target: AgBem1-D1
# Outline: as §1
# [4] = target: AgBzz1-D1
# Outline: as §1
# [5] = target: AgBzz1-D2
# Outline: as §1
# [6] = target: AgCyk3
# Outline: as §1
# [7] = target: AgFus1
# Outline: as §1
# [8] = target: AgHof1
# Outline: as §1
# [9] = target: AgHse1
# Outline: as §1
# [10] = target: AgLsb1
# Outline: as §1
# [11] = target: AgLsb4
# Outline: as §1
# [12] = target: AgMyo5
# Outline: as §1
# [13] = target: AgNbp2
# Outline: as §1
# [14] = target: AgRvs167
# Outline: as §1
# [15] = target: AgSho1
# Outline: as §1
# [16] = target: AgSla1-D1-D2
# Outline: as §1
# [17] = target: AgSla1-D3
# Outline: as §1
# [18] = target: CaAbp1-D1
# Outline: as §1
# [19] = target: CaAbp1-D2
# Outline: as §1
# [20] = target: CaBbc1
# Outline: as §1
# [21] = target: CaBem1-D1
# Outline: as §1
# [22] = target: CaBzz1-D1
# Outline: as §1
# [23] = target: CaBzz1-D2
# Outline: as §1
# [24] = target: CaCyk3
# Outline: as §1
# [25] = target: CaFus1
# Outline: as §1
# [26] = target: CaHof1
# Outline: as §1
# [27] = target: CaHse1
# Outline: as §1
# [28] = target: CaLsb1
# Outline: as §1
# [29] = target: CaLsb4
# Outline: as §1
# [30] = target: CaMyo5
# Outline: as §1
# [31] = target: CaNbp2
# Outline: as §1
# [32] = target: CaRvs167
# Outline: as §1
# [33] = target: CaRvs167-3
# Outline: as §1
# [34] = target: CaSho1
# Outline: as §1
# [35] = target: CaSla1-D1-D2
# Outline: as §1
# [36] = target: CaSla1-D3
# Outline: as §1
# [37] = target: ScAbp1
# Outline: as §1
# [38] = target: ScBbc1
# Outline: as §1
# [39] = target: ScBem1-D1
# Outline: as §1
# [40] = target: ScBzz1-D1
# Outline: as §1
# [41] = target: ScBzz1-D2
# Outline: as §1
# [42] = target: ScCyk3
# Outline: as §1
# [43] = target: ScFus1
# Outline: as §1
# [44] = target: ScHof1
# Outline: as §1
# [45] = target: ScHse1
# Outline: as §1
# [46] = target: ScLsb1
# Outline: as §1
# [47] = target: ScLsb2
# Outline: as §1
# [48] = target: ScLsb3
# Outline: as §1
# [49] = target: ScLsb4
# Outline: as §1
# [50] = target: ScMyo3
# Outline: as §1
# [51] = target: ScMyo5
# Outline: as §1
# [52] = target: ScNbp2
# Outline: as §1
# [53] = target: ScPex13
# Outline: as §1
# [54] = target: ScRvs167
# Outline: as §1
# [55] = target: ScSho1
# Outline: as §1
# [56] = target: ScSla1-D1-D2
# Outline: as §1
# [57] = target: ScSla1-D3
# Outline: as §1
# [58] = target: SpAbp1-D1
# Outline: as §1
# [59] = target: SpBbc1
# Outline: as §1
# [60] = target: SpBzz1-D1
# Outline: as §1
# [61] = target: SpBzz1-D2
# Outline: as §1
# [62] = target: SpCyk3
# Outline: as §1
# [63] = target: SpHof1
# Outline: as §1
# [64] = target: SpHof1-2
# Outline: as §1
# [65] = target: SpHof1-3
# Outline: as §1
# [66] = target: SpHse1
# Outline: as §1
# [67] = target: SpLsb1
# Outline: as §1
# [68] = target: SpLsb4
# Outline: as §1
# [69] = target: SpMyo1
# Outline: as §1
# [70] = target: SpNbp2
# Outline: as §1
# [71] = target: SpPex13
# Outline: as §1
# [72] = target: SpRvs167
# Outline: as §1
# [73] = target: SpSla1-D1-D2
# Outline: as §1
# [74] = target: SpSla1-D3
# Outline: as §1
binder,measurement,setting,value
PHNPSPFFPPPDFND,SPOT peptide array binding signal intensity,[1],≤ 0
same,SPOT peptide array binding signal intensity,[2],3
same,SPOT peptide array binding signal intensity,[3],16.5
same,SPOT peptide array binding signal intensity,[4],5
same,SPOT peptide array binding signal intensity,[5],22
same,SPOT peptide array binding signal intensity,[6],≤ 0
same,SPOT peptide array binding signal intensity,[7],≤ 0
same,SPOT peptide array binding signal intensity,[8],≤ 0
same,SPOT peptide array binding signal intensity,[9],71
same,SPOT peptide array binding signal intensity,[10],3
same,SPOT peptide array binding signal intensity,[11],≤ 0
same,SPOT peptide array binding signal intensity,[12],610
same,SPOT peptide array binding signal intensity,[13],42
same,SPOT peptide array binding signal intensity,[14],0.667
same,SPOT peptide array binding signal intensity,[15],≤ 0
same,SPOT peptide array binding signal intensity,[16],≤ 0
same,SPOT peptide array binding signal intensity,[17],≤ 0
same,SPOT peptide array binding signal intensity,[18],2
same,SPOT peptide array binding signal intensity,[19],28
same,SPOT peptide array binding signal intensity,[20],14
same,SPOT peptide array binding signal intensity,[21],≤ 0
same,SPOT peptide array binding signal intensity,[22],1.5
same,SPOT peptide array binding signal intensity,[23],1.53e-05
same,SPOT peptide array binding signal intensity,[24],1
same,SPOT peptide array binding signal intensity,[25],32.5
same,SPOT peptide array binding signal intensity,[26],≤ 0
same,SPOT peptide array binding signal intensity,[27],2
same,SPOT peptide array binding signal intensity,[28],≤ 0
same,SPOT peptide array binding signal intensity,[29],28
same,SPOT peptide array binding signal intensity,[30],112
same,SPOT peptide array binding signal intensity,[31],40.5
same,SPOT peptide array binding signal intensity,[32],0.333
same,SPOT peptide array binding signal intensity,[33],≤ 0
same,SPOT peptide array binding signal intensity,[34],7.5
same,SPOT peptide array binding signal intensity,[35],≤ 0
same,SPOT peptide array binding signal intensity,[36],≤ 0
same,SPOT peptide array binding signal intensity,[37],≤ 0
same,SPOT peptide array binding signal intensity,[38],0.5
same,SPOT peptide array binding signal intensity,[39],≤ 0
same,SPOT peptide array binding signal intensity,[40],≤ 0
same,SPOT peptide array binding signal intensity,[41],10.5
same,SPOT peptide array binding signal intensity,[42],≤ 0
same,SPOT peptide array binding signal intensity,[43],≤ 0
same,SPOT peptide array binding signal intensity,[44],0.25
same,SPOT peptide array binding signal intensity,[45],5
same,SPOT peptide array binding signal intensity,[46],≤ 0
same,SPOT peptide array binding signal intensity,[47],≤ 0
same,SPOT peptide array binding signal intensity,[48],≤ 0
same,SPOT peptide array binding signal intensity,[49],1
same,SPOT peptide array binding signal intensity,[50],920
same,SPOT peptide array binding signal intensity,[51],613
same,SPOT peptide array binding signal intensity,[52],5
same,SPOT peptide array binding signal intensity,[53],512
same,SPOT peptide array binding signal intensity,[54],≤ 0
same,SPOT peptide array binding signal intensity,[55],≤ 0
same,SPOT peptide array binding signal intensity,[56],≤ 0
same,SPOT peptide array binding signal intensity,[57],3
same,SPOT peptide array binding signal intensity,[58],5
same,SPOT peptide array binding signal intensity,[59],≤ 0
same,SPOT peptide array binding signal intensity,[60],30
PALPSLPPPPLLNVD,SPOT peptide array binding signal intensity,[31],≤ 0
same,SPOT peptide array binding signal intensity,[32],≤ 0
same,SPOT peptide array binding signal intensity,[33],≤ 0
same,SPOT peptide array binding signal intensity,[34],8.5
same,SPOT peptide array binding signal intensity,[35],≤ 0
same,SPOT peptide array binding signal intensity,[36],≤ 0
same,SPOT peptide array binding signal intensity,[37],≤ 0
same,SPOT peptide array binding signal intensity,[38],≤ 0
same,SPOT peptide array binding signal intensity,[39],≤ 0
same,SPOT peptide array binding signal intensity,[40],15.5
same,SPOT peptide array binding signal intensity,[41],10.5
same,SPOT peptide array binding signal intensity,[42],≤ 0
same,SPOT peptide array binding signal intensity,[43],≤ 0
same,SPOT peptide array binding signal intensity,[44],3250
same,SPOT peptide array binding signal intensity,[45],128
same,SPOT peptide array binding signal intensity,[46],≤ 0
same,SPOT peptide array binding signal intensity,[47],≤ 0
same,SPOT peptide array binding signal intensity,[48],6.5
same,SPOT peptide array binding signal intensity,[49],≤ 0
same,SPOT peptide array binding signal intensity,[50],1950
same,SPOT peptide array binding signal intensity,[51],1820
same,SPOT peptide array binding signal intensity,[52],≤ 0
same,SPOT peptide array binding signal intensity,[53],≤ 0
same,SPOT peptide array binding signal intensity,[54],≤ 0
same,SPOT peptide array binding signal intensity,[55],542
same,SPOT peptide array binding signal intensity,[56],≤ 0
same,SPOT peptide array binding signal intensity,[57],1.25
same,SPOT peptide array binding signal intensity,[58],≤ 0
same,SPOT peptide array binding signal intensity,[59],1
same,SPOT peptide array binding signal intensity,[60],94
same,SPOT peptide array binding signal intensity,[61],1
same,SPOT peptide array binding signal intensity,[62],≤ 0
same,SPOT peptide array binding signal intensity,[63],≤ 0
same,SPOT peptide array binding signal intensity,[64],1210
same,SPOT peptide array binding signal intensity,[65],326
same,SPOT peptide array binding signal intensity,[66],≤ 0
same,SPOT peptide array binding signal intensity,[67],≤ 0
same,SPOT peptide array binding signal intensity,[68],≤ 0
same,SPOT peptide array binding signal intensity,[69],1260
same,SPOT peptide array binding signal intensity,[70],≤ 0
same,SPOT peptide array binding signal intensity,[71],≤ 0
same,SPOT peptide array binding signal intensity,[72],0.5
same,SPOT peptide array binding signal intensity,[73],≤ 0
same,SPOT peptide array binding signal intensity,[74],≤ 0
